Tg IFNy HTS: T. gondii growth inhibition under IFN-gamma | Toxoplasma gondii growth in IFN-gamma-treated host cells; hits give low values | activity change, negative = inhibition, % (concentration not given with the values) | 69,000 tested, 3.8% active; in the data active = activity change below about -70%, passing the limit was not always enough;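 also: host cells are HeLa cells infected with Toxoplasma gondii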
Hits are given with their value; - = inactive; ! = a repeat was not active. The sample as a whole holds a higher share of hits than the screen did.

SMILES	Tg IFNy HTS
CCN(C)Cc1ccc(-c2nc(-c3cccnc3)cc(=O)[nH]2)cc1	-
C[C@H](CO)N1C[C@H](C)[C@H](CN(C)Cc2ccc(F)cc2)Oc2cc(C#CC(C)(C)O)ccc2S1(=O)=O	-
O=C(c1c[nH]c2ccccc12)N1CCC(c2nc(-c3ccccc3)no2)C1 (centres undefined)	-
COCCN1C2CCC1CN(C(=O)c1cccc(C#N)c1)C2	-
CCOc1ccccc1NC(=O)c1c(O)c2cccnc2n(-c2cccc(F)c2)c1=O	-
NC(=O)Cc1csc(NC(=O)C2CC(c3ccccc3Cl)=NO2)n1 (centres undefined)	-
Cc1ccc(Nc2nc(C(=O)Nc3c(C)cc(C)cc3C)nc3ccccc23)cc1	-
CC(C)CN1CCCN(c2nccc(-c3cnn(-c4ccccc4)c3)n2)CC1	-
Cc1nc(-c2ccccn2)nc(SCc2ccccc2)c1Cl	-89.3
Cc1cnc(C)c(N2CCN(Cc3cc(C(C)(C)C)n[nH]3)CC2)n1	-
CC(C)(C)c1ccc2cc(C#N)c(C#N)cc2c1	-80
CCOC(=O)c1sc2sc(-c3ccn[nH]3)c(C)c2c1C	-110
OC1CCN(c2ccnc(N3C[C@H]4C[C@H](O)[C@H](O)C[C@H]4C3)n2)CC1	-
COc1ccc(OCC(=O)N2CCC3(CC2)Nc2cccnc2NC3=NC2CCCC2)cc1	-
Cc1cc(C)c2c(c1)CC(C)(C)c1[nH]c(-c3ccc(Cl)cc3Cl)nc1-2	-71.2
CCC(=O)NC1CC2(CCN(c3ncccn3)CC2)Oc2ccccc21 (centres undefined)	-
COc1ccc(-c2nc3c(s2)CN(S(=O)(=O)c2ccccc2Cl)CC3)cc1	-85.9
O=C(Cn1ncc2c(N3CCCCC3)ncnc21)N1CCCCC1	-
CN(C)CCN(C)C1CCCN(C(=O)c2ccc(-c3ncn[nH]3)cc2)C1 (centres undefined)	-
CCS(=O)(=O)N1CSC[C@@H]1C(=O)NCCc1csc(-c2ccccc2)n1	-
C[C@@H]1CN([C@@H](C)CO)C(=O)CCCn2nncc2CO[C@@H]1CN(C)Cc1cccc(C(F)(F)F)c1	-
C[C@@H]1CN([C@H](C)CO)S(=O)(=O)c2ccc(C#CC3(O)CCCC3)cc2O[C@H]1CN(C)C(=O)Nc1cccc(F)c1	-89.8
CO[C@H]1CN(C)C(=O)c2cc(NC(=O)c3nc4ccccc4s3)ccc2OC[C@H](C)NC[C@@H]1C	-
NS(=O)(=O)c1ccc(Cn2ccnc2-c2ccccn2)cc1	-
Cc1c(C(=O)N2CC(C)CC(C)C2)oc2ccc3c(c12)C(=O)CC1(CCCCC1)O3 (centres undefined)	-
SMILES	Tg IFNy HTS
CCNC(=O)c1nc(Nc2ccc(CC)cc2)c2ccccc2n1	-
Cc1cccc(N2CCCC3(CN(C(=O)[C@H]4CCCO4)CCO3)C2)c1 (some centres undefined)	-
CN(C)C(=O)CN1CCN(Cc2cccc(C(=O)Nc3cnn(C)c3)c2)CC1	-
O=C(NCc1ccccc1)c1c(O)c2cccnc2n(-c2ccccc2)c1=O	-
N#Cc1ccc(-c2ccc3c(c2)OCO3)nc1SCC(=O)Nc1cccc(F)c1	-
O=C(CSC1=NC(=O)C(Cc2ccccc2)C(=O)N1)Nc1cccc2ccccc12 (centres undefined)	-
Clc1ccc(-c2nc(C34CC5CC(CC(C5)C3)C4)cs2)cc1	-
Cc1cccc(C(=O)N2CCCn3nnc(Cn4cccn4)c3C2)c1	-
Cc1ccc(NC(=O)CN2CCC3(CC2)N=C(c2ccc(C(C)(C)C)cc2)C(=O)N3)cc1C	-76
O=C(O)c1ccc2c(c1)nc(Nc1cccc(Cl)c1)c1ccncc12	-73
Cc1cc(C)n(CCc2nnc(N)s2)n1	-
Cc1nc(OCC(=O)Nc2cc(Cl)ccc2C)c2ccccc2n1	-
CCC(C(=O)NCc1cc(Cl)c2c(c1)OCCCO2)n1nc(C)cc1C (centres undefined)	-
Cc1ccc(NC(=O)CN2CCC3(CC2)N=C(c2cccc(F)c2)C(=O)N3)cc1C	-
CCOC(=O)C1(Cc2ccccc2)CCN(Cc2ccc(C#CC(C)(C)O)cc2)CC1	-
C[C@@H]1CN([C@@H](C)CO)C(=O)Cc2cc(N(C)C)ccc2O[C@H]1CN(C)Cc1ccc(-c2ccccc2)cc1	-
CN(C)CCNC(=O)C1CN(Cc2ccncc2)Cc2ccnn2C1 (centres undefined)	-
Cc1cc(C(=O)N(C)CC(=O)c2ccc(O)cc2)n[nH]1	-
CCN1C(=O)CCC2C1CCN2C(=O)c1ccc2[nH]ccc2c1 (centres undefined)	-
O=C(Nc1cnn(C23CC4CC(CC(C4)C2)C3)c1)C1CC(c2c(F)cccc2Cl)=NO1 (centres undefined)	-84
COc1ccc2c(c1)NC1(CCN(C(=O)Nc3ccc(C)c(Cl)c3)CC1)c1cccn1-2	-
Cn1c(-c2ccccc2)cnc1NC(=O)c1nonc1N	-104.5
Cc1cc(C)n(CCCN(C)Cc2cccc3c2OCO3)n1	-
CSc1ccccc1C(=O)N1CCc2c(c(C(=O)N(C)Cc3cscn3)nn2CC2CC2)C1	-
COc1ccc(-c2nc(Cn3nnc(-c4nc(-c5ccccc5OC)no4)c3C)c(C)o2)cc1	-
SMILES	Tg IFNy HTS
Cc1ccc(C2(O)CCN(c3cc(C(=O)O)c4ccccc4n3)CC2)nc1	-
Cc1cc(=O)n(C2CCNCC2)nc1-c1ccccc1	-
O=S(=O)(Nc1ccc(F)c(Cl)c1)c1ccccc1Oc1ccc(Cl)cc1Cl	-
COc1ccc(-c2cc3c(=O)n(Cc4nc(-c5ccc(C)cc5C)oc4C)ccn3n2)cc1	-
O=S(=O)(NCCc1ccncc1)c1cc(C(F)(F)F)cc(C(F)(F)F)c1	-
O=C(NC(=S)Nc1ccc(S(=O)(=O)N2CCOCC2)cc1)c1cccs1	-
CCN1c2ccccc2-n2cccc2C12CCN(C(=O)Nc1cccc(Cl)c1C)CC2	-
CC(C)C[C@H](NC(=O)[C@H](CCc1ccccc1)NC(=O)CN1CCOCC1)C(=O)N[C@@H](Cc1ccccc1)C(=O)N[C@@H](CC(C)C)C(=O)[C@@]1(C)CO1	-
CCCCCN=c1ccn(Cc2ccccc2)c2ccccc12	-
COc1ccc(-c2nc(CN3C(=O)C(O)(c4ccccc4)c4ccccc43)c(C)o2)cc1 (centres undefined)	-78
C[C@H](CO)N1C[C@H](C)[C@@H](CN(C)C(=O)Nc2cccc(F)c2)Oc2cc(C#CC3(O)CCCC3)ccc2S1(=O)=O	-93.3
COc1cc(Nc2nc(SCc3ccc(F)cc3)nc3ccccc23)cc(OC)c1	-
CC(=O)OCC(=O)[C@@]12N=C(C)O[C@@H]1C[C@H]1[C@H]3CCC4=CC(=O)C=C[C@]4(C)[C@H]3[C@@H](O)C[C@@]12C	-
N#CC1(c2ccc(NC(=O)c3cccnc3NCc3ccncc3)cc2)CCCC1	-72
COc1ccc(CCN2CCC(Nc3nc4ccccc4n3Cc3ccc(F)cc3)CC2)cc1	-92.5!
C1=C(CCNc2nc(-c3nnc(-c4ccccc4)o3)nc3ccccc23)CCCC1	-99
CCc1ccc(NC(=O)N2CCC(c3nc(C(=O)N4CCCC4)c(C)o3)CC2)cc1	-
Cc1ccc(Nc2ccc(C(=O)N3CCCCC3)cn2)cc1	-
C=CCOCc1cncc2c1CCN(C(=O)N(C)C)C2	-
COc1ccccc1OCC(=O)NCCc1sc(-c2ccc(F)cc2)nc1C	-
COc1ncc(-c2ccc3nccc(-c4ccnnc4)c3c2)cc1NS(=O)(=O)c1ccc(F)cc1F	-78
O=S(=O)(c1cccc(Cl)c1)N1CCc2nc(-c3ccccc3)sc2C1	-
